Sampled rows, rich in hits. Any-hit rate of the full collection: about 3%.
ABHD5-PLIN5 inh = inhibitors of human ABHD5-perilipin-5 interaction | inhibition, % at 4 µM | Split G. princeps luciferase complementation, luminescence, 4 h | Q00G26+Q8WTS1 | 360,000 compounds, 0.78% hits;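 active means inhibition above the mean inhibition across every tested compound plus 3 SD, cut at about 22% in these data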;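 further: 0% = DMSO only wells and the 100% control is not disclosed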
Target sequence (Q00G26 whole entry, looked up): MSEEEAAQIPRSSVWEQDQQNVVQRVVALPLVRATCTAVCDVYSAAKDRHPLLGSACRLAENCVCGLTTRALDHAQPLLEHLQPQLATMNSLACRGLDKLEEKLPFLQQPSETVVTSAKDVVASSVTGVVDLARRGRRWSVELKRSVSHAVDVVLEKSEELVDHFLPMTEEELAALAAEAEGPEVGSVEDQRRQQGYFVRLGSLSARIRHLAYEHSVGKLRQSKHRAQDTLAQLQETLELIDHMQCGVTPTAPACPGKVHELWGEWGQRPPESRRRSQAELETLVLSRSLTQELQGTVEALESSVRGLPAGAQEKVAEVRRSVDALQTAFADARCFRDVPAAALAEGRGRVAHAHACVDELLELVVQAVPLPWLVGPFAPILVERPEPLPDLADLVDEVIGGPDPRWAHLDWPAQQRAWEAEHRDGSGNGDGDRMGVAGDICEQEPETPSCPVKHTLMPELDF
Target sequence (Q8WTS1 whole entry, looked up): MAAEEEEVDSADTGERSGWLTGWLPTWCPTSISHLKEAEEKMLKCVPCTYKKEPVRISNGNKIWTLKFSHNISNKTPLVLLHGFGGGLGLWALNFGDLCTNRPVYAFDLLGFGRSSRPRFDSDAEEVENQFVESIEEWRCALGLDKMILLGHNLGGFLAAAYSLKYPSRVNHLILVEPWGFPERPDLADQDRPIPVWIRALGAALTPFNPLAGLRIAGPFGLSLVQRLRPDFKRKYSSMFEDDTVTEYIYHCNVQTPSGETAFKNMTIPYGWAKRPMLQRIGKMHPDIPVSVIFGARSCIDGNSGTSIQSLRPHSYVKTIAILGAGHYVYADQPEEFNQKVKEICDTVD
CF NFkB inh = cystic fibrosis NF-kB activation inhibition; KKLEB NF-kB-GFP reporter, PAF-induced, GFP fluorescence overnight; inhibition, % at 5 µM; 360,000 compounds, 0.86% hits;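 active means at least 50% inhibition at 5 µM, scaled per plate between neutral and stimulator controls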;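 further: PAF is a Pseudomonas aeruginosa culture filtrate used as stimulus; plate controls were PAF-stimulated DMSO wells for no effect and unstimulated DMSO wells for full effect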
KKLEB cytotox = counter-screen for CF NF-kB inhibitors: cytotoxicity. KKLEB CF airway cells viability, ATPlite luminescence, overnight; stronger effect = lower value; cells stimulated with P. aeruginosa culture filtrate. activity change (cytotoxicity), % at 5 µM. 360,000 compounds, 0.36% hits. AID 602141;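 active means corrected activity change at or below -50% at 5 µM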
HIF-2a block = blocks HIF-2a reporter activity | 786-0 RCC cells HIF-2a reporter, luciferase luminescence, overnight | inhibition, % at 18.8 µM | 360,000 compounds, 0.72% hits | AID 624352;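 active means inhibition of the luminescence signal of 40% or more relative to plate controls, in a single-dose primary screen at 18.75 µM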
Peg3 prom inh = Peg3 promoter activity inhibition | HeLa PEG-Prom luciferase reporter, luminescence, overnight | inhibition, % at 20 µM | 360,000 compounds, 1.7% hits | AID 588405;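 active means inhibition of at least 50% at 20 µM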
TRPM1 prom inh = MITF TRPM1 promoter inhibition in SK-MEL-5 cells; SK-MEL-5 TRPM1 promoter luciferase, 24 h; inhibition, % at 12.5 µM; 330,000 compounds, 0.83% hits; AID 488899;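 active means mean inhibition across replicates of 60% or more, whatever share of single replicates reaches that level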
An asterisk follows results filed as active; ? = inconclusive; . = not tested or not shown; ! = not active in a repeat.

SMILES	ABHD5-PLIN5 inh	CF NFkB inh	KKLEB cytotox	HIF-2a block	Peg3 prom inh	TRPM1 prom inh
CCCOC(=O)c1c(-c2ccccc2)nc(CC)c(C(=O)SCC)c1CCC	4	20	19	7	17	3
CN(CC(=O)Nc1ccccc1C(F)(F)F)C(=O)c1cc(-c2cccs2)nn1-c1ccccc1	6	14	-5	14	34	4
C=CCn1c(C)c(C(C)=O)cc(NC(=O)c2ccccc2)c1=O	-1	-6	2	-15	-4	-7
COc1ccc(NC(=O)CCCN2C(=O)/C(=C\c3ccco3)SC2=S)cc1	12	5	-1	61*	21	6
CC(C)N(CC(=O)Nc1ccc(Cl)cc1C(F)(F)F)C(=O)CCl	16	2	-20	18	65*	10
Fc1cccc(F)c1/C=N/NC(=S)Nc1cccnc1	-18	11	-3	-21	-18	-9
CCCc1nc2oc3c(NCCN(C)C)ncnc3c2c2c1CCCC2	5	16	-24	38	68*	76*
CCC1=NN(C(=O)c2cccc(Br)c2)C(O)(c2ccc(Br)cc2)C1 (stereo unspecified)	-8	62*	-54*	4	25	-1
CC1=NOC(=O)/C1=C\c1ccc(-c2ccc(Cl)cc2Cl)o1	2	-26	-3	56*	108*	73*
COc1ccc(Cn2c3ccc(OC)cc3c3nc4ccccc4nc32)cc1	0	-5	-13	14	16	0
Cc1ccc(-c2cc(C(=O)N3CCN(c4ncccn4)CC3)c3cc(Br)ccc3n2)o1	10	-8	0	10	52*	-14
CC(NC(=O)c1c(O)c2ccccc2[nH]c1=O)c1ccccc1 (stereo unspecified)	0	-10	-4	9	-15	-3
CC(C)c1ccc(NC(=O)Nc2nc(C(N)COCc3ccccc3)cs2)cc1 (stereo unspecified)	-7	-13	-5	26	110*	.
O=C(CN(c1cccc(C(F)(F)F)c1)S(=O)(=O)c1ccc(Cl)c([N+](=O)[O-])c1)NCc1ccccc1	3	-23	-7	11	12	12
CC(NCc1ccc(OCc2ccc(Cl)cc2)cc1)C(O)c1ccccc1 (stereo unspecified)	18	32	-18	-63	104*	13
COC(=O)c1ccc2c(=O)n(CCCCCC(=O)N3CCN(c4ccccc4)CC3)c(=O)[nH]c2c1	-1	-8	2	3	47	8
O=c1[nH]c(=O)n(Cc2ccccc2)c2nc(-c3ccc(Oc4ccc(F)cc4)c([N+](=O)[O-])c3)n(CCO)c12	4	-22	-3	21	63*	0
Nc1oc2ccccc2c1C(=O)Cc1ccccc1O[C@@H]1O[C@H](CO)[C@@H](O)[C@H](O)[C@H]1O	4	-4	0	3	-1	0
CCN(CC)CCCN=C1N[C@@H](c2cccc(C(F)(F)F)c2)C(C(=O)OC)=C(C)N1CC	10	9	-2	4	51*	?
CCOC(=O)c1cnc(SCC(=O)Nc2sc(C)c(C)c2C#N)nc1N	1	47	-50*	10	45	-1
CCOC(=O)c1c(S(=O)(=O)NCC(=O)Nc2ccc(F)cc2F)c(C)n(C)c1C	12	19	8	15	12	15
COc1ccccc1-c1cc(C(=O)Nc2cc(C)n(Cc3ccc(Cl)cc3)n2)no1	-3	60*	-76*	-18	12	18
O=C1Cc2c([nH]c3ccc([N+](=O)[O-])cc23)-c2ccccc2N1	-11	84*	-29	-57	108*	12
Cc1ccc2[nH]c(C(=O)N/N=C/c3ccccc3C(=O)O)c(-c3ccccc3)c2c1	1	-10	-2	19	2	6
COc1cc(/C=C(\C#N)c2nc3ccccc3[nH]2)cc(Br)c1OCc1ccccc1	-5	-2	-7	-6	53*	12
SMILES	ABHD5-PLIN5 inh	CF NFkB inh	KKLEB cytotox	HIF-2a block	Peg3 prom inh	TRPM1 prom inh
O=c1[nH]c(-c2ccccn2)nc2sc(-c3ccccc3)cc12	-1	19	8	-161	96*	36
CCCN(CCC)CCNC(=O)c1cc2c(-c3ccc(Cl)cc3)nn(C)c2s1	12	-2	-14	36	76*	4
C[C@@H]1C[C@H]2[C@@H]3C[C@H](F)C4=CC(=O)C=C[C@]4(C)[C@@]3(F)[C@@H](O)C[C@]2(C)[C@@]1(O)C(=O)COC(=O)C(C)(C)C	-1	76*	40	24	-2	-19
O=C(NC1=NCCS1)c1ccc(F)c(S(=O)(=O)N2CCOCC2)c1	4	-8	-9	8	15	7
N=c1c(C(=O)NCc2ccc(F)cc2)cc2c(=O)n3ccccc3nc2n1Cc1ccco1	20	13	-15	-114	-28	12
O=C1N(c2ccccc2C(F)(F)F)O[C@]1(c1ccccc1)C1CCCC1	-5	47	1	5	77*	17
Clc1ccc2c(N/N=C/c3ccc(Br)cc3)ccnc2c1	-6	-17	-16	33	105*	31
CCOC(=O)c1nc(N/N=C/c2ccccc2)sc1Br	-8	0	19	-66	-91	-14
COc1cc(NC(=O)c2cnc(N)o2)cc(C(=O)Nc2cccc(C(F)(F)F)c2)c1	5	-1	1	-67	56*!	34
O=C(/C=C/c1ccc([N+](=O)[O-])cc1)NCc1ccco1	1	-2	7	-75	-68	-26
COc1ccc(NC(=O)CCN2C(=O)c3ccccc3C2=O)c(OC)c1	0	21	-1	13	15	-13
Cc1c(CC(=O)NCCCC(=O)O)c(=O)oc2c(C)c3oc4c(c3cc12)CCCC4	-9	9	-15	-3	8	-5
CCOc1ccc(NCc2cccn2-c2nnc(N3CCC(C(=O)NCCCN4CC(C)CC(C)C4)CC3)s2)cc1 (stereo unspecified)	9	7	-12	5	43	90*
CCCS(=O)(=O)Nc1ccc(Nc2c3ccccc3nc3ccccc23)c(OC)c1	1	-152	-23	30	37	75*
CCCCCCCCOC(=O)c1c(CSC(=N)N)n(C)c2cc(Br)c(OC(C)=O)cc12	20	16	22	0	98*	.
O=C(Nc1ccccc1)c1ccccc1Oc1ccc(C(F)(F)F)cc1[N+](=O)[O-]	-7	-4	4	6	56*	7
O=C(Nc1ccn(Cc2ccccc2F)n1)c1ccc(COc2ccc(Br)cc2)cc1	-10	48	-64*	-7	-5	4
COc1ccc2[nH]c3c(c2c1)CCN1C(=O)C(CC(=O)NCCc2ccccn2)C[C@H](C(=O)N2CCCCC2)[C@@]31CCc1ccccc1 (stereo partly specified)	9	21	-13	7	6	6
